Assay outcomes: PubChem, National Center for Advancing Translational Sciences (NCATS)
Compounds with a hit are over-represented: about 5.2% of the library has one in this group of screens.
Sfp inh: Sfp phosphopantetheinyl transferase inhibition; AID 1490; Q9F4F7; Biochemical Sfp PPTase activity, qHTS; 3.5% of 310,000 active; Potency, µM, hits mostly inhibitors;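 further: the enzyme is Sfp with the accession as filed and its product quenches rhodamine fluorescence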
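After 15 min at room temperature with compound, 15 nM Sfp received 5 uM rhodamine-CoA plus 12.5 uM BHQ-2-ybbR (50 mM Hepes pH 7.6, 10 mM MgCl2). Rate came from the fluorescence difference over 30 min, ex 525/em 598 nm.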
Tau fibril FP: inhibitors of human tau fibril formation | P10636 | K18 P301L tau heparin fibrillization, Alexa594 FP, 6 h | Potency, µM (series often up to 57.7 µM), actives largely listed as inhibitors | 0.39% of 280,000 active | AID 1468; further: nearly all actives have a fitted effect of over 55% in size
Target sequence (P10636 561-689 P618L limits assumed): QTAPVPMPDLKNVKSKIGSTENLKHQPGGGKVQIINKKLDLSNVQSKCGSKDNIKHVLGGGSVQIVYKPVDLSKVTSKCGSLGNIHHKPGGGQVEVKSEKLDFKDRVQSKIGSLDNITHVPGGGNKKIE
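K18 P301L tau (15 uM unlabeled/0.24 uM Alexa 594-labeled, final) + compound + heparin 20 uM final; 100 mM NaOAc pH 7; 6 hr 37 C; ThT 30 uM final added, 1 hr RT; FP ex 555/em 632 nm.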
Tau fluor cs: counter-screen for tau fibril formation inhibitors; Potency, µM (series often up to 57.7 µM); tau K18 P301L Alexa594 fluorescence, heparin fibrillization; 0.93% of 280,000 active; further: nearly all actives have a fitted effect of over 55% in size
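Human K18 P301L tau (15 uM unlabeled plus 0.24 uM Alexa 594-labeled, final) in 100 mM sodium acetate pH 7 was mixed with compound and 20 uM heparin and incubated 6 hr at 37 C.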
FBPA coupling cs: inhibits coupling enzyme system, counter-screen for aldolase hits; coupling enzyme system counterscreen, AmpLite Red fluorescence; activity change, negative = inhibition, % at 58.2 µM, hits read low; 0.67% of 290,000 active; AID 2472; in the data active means activity change below about -30%
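Coupling enzymes only (glyceraldehyde-3-phosphate) + compound, at 57.5 uM final, 10 min RT; add substrate/coupling/AmpLite Red mix, 20 min RT; fluorescence ex 525/em 598 nm. Actives flag coupling-system interference.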
Tau fibril ThT: tau fibrillization inhibition (ThT binding); P10636; recombinant tau K18 P301L (four-repeat tau fragment), heparin-induced fibrillization, ThT fluorescence; Potency, µM (top dose mostly 57.4 µM), usual class: inhibitors; 2.1% of 270,000 active; AID 1460; further: nearly all actives have a fitted effect of over 55% in size
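Heparin-induced fibrillization of the P301L-mutant K18 repeat-domain fragment of human tau was followed by ThT binding in quantitative high-throughput format.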
Large screens that a line does not name were inactive; [ ] = dose if it differs, or a comment. Unless noted, the call rests on the fitted dose curve; in most records, active means well fitted curve in the direction sought with a large enough effect; inconclusive means small, poorly fitted or top-dose-only effect, or another doubt; inactive means no such curve, though single readings can be large; an effect the other way counts as inactive or inconclusive.

CC1=NN(c2ccccc2)C(=O)/C1=C/c1ccc(Cl)cc1	none (no result: Tau fibril FP, Tau fluor cs, Tau fibril ThT)
O=C(CSc1ccc2c(c1)OCCO2)NCc1ccco1	Sfp inh 35.5µM, Tau fibril ThT inconclusive
COc1ccc(/C=N/Nc2nnc(C)n2N)cc1OC	Tau fibril FP inconclusive, FBPA coupling cs -40, Tau fibril ThT 28µM
CC(C)c1ccc(S(=O)(=O)/N=C2/C=CC(=O)c3ccccc32)cc1	Sfp inh inconclusive, Tau fibril FP inconclusive, Tau fluor cs inconclusive, FBPA coupling cs -53, Tau fibril ThT 28µM
CC(=O)Nc1nc(-c2ccccc2)c(-c2ccccc2)o1	none
O=C(CSc1ccccn1)Nc1ccc(NC(=O)CSc2ccccn2)cc1	none
COc1ccc2oc(=O)c(C(=O)Nc3cccc(C(C)=O)c3)cc2c1	none (no result: Tau fibril FP, Tau fluor cs, Tau fibril ThT)
CCn1c(-c2ccco2)nc2ccccc21	Sfp inh 40µM
COC(=O)c1cc(C#N)c(SCc2ccccc2)nc1C	none
COc1ccccc1-c1cn[nH]c1-c1ccc(OCc2ccccc2F)cc1O	Tau fibril FP inconclusive, Tau fluor cs 10µM[quencher]
CCC(=O)N1N=C(c2ccc(C)o2)CC1c1ccc(Br)cc1 (centres undefined)	Sfp inh 50µM, Tau fibril FP inconclusive
C=C(CO)C1Cc2c(ccc3c2OC2COc4cc(OC)c(OC)cc4C2C3=O)O1 (centres undefined)	Tau fibril ThT inconclusive
N[C@H](C(=O)O)c1nn[nH]n1	Sfp inh 89µM
CCOC(=O)c1c(S(=O)(=O)NCC(=O)N2CCN(c3cccc(Cl)c3)CC2)c(C)n(C)c1C	none (no result: Sfp inh, FBPA coupling cs)
Cc1ccc(NC(=O)Cn2ncc3c4ccccc4n(Cc4ccccc4)c3c2=O)cc1Cl	none (no result: Sfp inh, FBPA coupling cs)
Cc1nc2cc(-c3cccc(F)c3)nn2c(C)c1CCC(=O)Nc1ccccc1C(N)=O	none (no result: Sfp inh, FBPA coupling cs)
Cc1ccc(C(=O)Sc2cccccc2=O)cc1	Sfp inh 50µM (no result: Tau fibril FP, Tau fluor cs, Tau fibril ThT)
COc1cc(/C=N/NC(=O)Cc2csc(C)n2)ccc1OCC(C)C	none
Cc1ccc(OCCn2c(=S)[nH]c3ccccc32)c(C(C)C)c1	none (no result: Tau fibril FP, Tau fluor cs, Tau fibril ThT)
CCC1CC=CC2C1C(=O)N(Cc1ccccc1)C2c1ccc(C(F)(F)F)cc1 (centres undefined)	none (no result: Tau fibril FP, Tau fluor cs, Tau fibril ThT)
CNC(=S)NNS(=O)(=O)c1ccc(OC)cc1OC	Sfp inh 25µM
CCN1CCN(CCNC(=O)c2ccc3c(c2)N(Cc2ccc(F)cc2)C(=O)/C(=C/c2ccccc2)S3)CC1	Sfp inh 50µM, Tau fibril FP inconclusive, Tau fluor cs inconclusive, Tau fibril ThT inconclusive
CCN(CC)S(=O)(=O)c1nnc(NC(=O)c2ccc(Br)cc2)s1	Tau fibril ThT inconclusive (no result: Sfp inh, FBPA coupling cs)
CCc1ccc(-c2[nH]c3c(c2-c2sc(C)c(C(=O)OC)c2O)c(=O)n(C)c(=O)n3C)cc1	none (no result: Sfp inh, FBPA coupling cs)
CCCC[C@H](NC(=O)[C@H](CC(C)C)NC(=O)[C@@H](Cc1c[nH]c2ccccc12)NC(=O)[C@H](Cc1ccccc1)NC(=O)[C@@H](Cc1c[nH]c2ccccc12)NC(=O)[C@H](CC(N)=O)NC(=O)[C@@H](Cc1c(Cl)cccc1Cl)NC(=O)[C@@H]1CCCN1C(=O)[C@H](Cc1ccccn1)NC(=O)[C@@H]1CCCN1C(=O)[C@H](N)CCCCNC(=O)c1cccnc1)C(N)=O	none (no result: Tau fibril FP, Tau fluor cs, Tau fibril ThT)
O=C(Nc1ccccc1N1CCOCC1)c1cc2ccccc2o1	none (no result: Tau fibril FP, Tau fluor cs, Tau fibril ThT)
Cc1n[nH]c(=O)nc1N/N=C/c1ccc(O)c([N+](=O)[O-])c1	Sfp inh 56µM, Tau fibril ThT inconclusive
N#C/C(=C\c1ccc(N2CCCCC2)o1)C(N)=O	Tau fibril ThT inconclusive
c1ccc(CN2CCN(c3ncccn3)CC2)cc1	none (no result: Tau fibril FP, Tau fluor cs, Tau fibril ThT)
CC(=O)NC1Sc2ccccc2N=C1c1ccccc1 (centres undefined)	Sfp inh 16µM, Tau fibril ThT inconclusive
CC(/C=N/n1c(-c2ccccc2)n[nH]c1=S)=C\c1ccco1	Sfp inh inconclusive, Tau fibril ThT inconclusive
CCOc1cc(C2C(C(=O)OC)=C(C)NC3=C2C(=O)c2ccccc23)cc(Br)c1OCC (centres undefined)	Tau fibril FP inconclusive, Tau fluor cs 4µM[quencher], Tau fibril ThT inconclusive (no result: Sfp inh, FBPA coupling cs)
CN=c1scc(-c2ccc(OC)cc2)n1/N=C(\C)c1cccnc1	Tau fluor cs inconclusive, Tau fibril ThT 11µM
C=C(C)C1CCC(C)C(OC(C)=O)C1 (centres undefined)	none (no result: Tau fibril FP, Tau fluor cs, Tau fibril ThT)
COC(=O)C1=CO[C@@H](C)[C@@H]2CN3CCc4c([nH]c5ccccc45)[C@@H]3C[C@H]12	FBPA coupling cs -31 (no result: Tau fibril FP, Tau fluor cs, Tau fibril ThT)
Cc1oc(-c2nc3ccccc3n2C)cc1C(=O)c1ccccc1	Sfp inh 22µM, Tau fibril FP inconclusive, Tau fibril ThT inconclusive
Cc1ccc(CCNC(=O)C2CCN(Cc3nc(-c4ccccc4C)oc3C)CC2)cc1	none (no result: Sfp inh, FBPA coupling cs)
CCOc1cc(C2C(C(=O)OC)=C(C)NC3=C2C(=O)c2ccccc23)ccc1OC (centres undefined)	Tau fluor cs inconclusive, Tau fibril ThT inconclusive (no result: Sfp inh, FBPA coupling cs)
COc1ccc(/C(C)=N/Nc2nc3ccccc3nc2C)cc1	Sfp inh 25µM, Tau fluor cs inconclusive, Tau fibril ThT 11µM
COc1ccc(/C=C2\Sc3ccc(C(=O)NCCN4CCCCCC4)cc3N(C)C2=O)cc1	Sfp inh inconclusive (no result: Tau fibril FP, Tau fluor cs, Tau fibril ThT)
COC(=O)COC(=O)c1ccccc1NC(=O)c1ccccc1	none
O=C(/C=C/c1ccco1)Nc1cccnc1	Sfp inh 25.1µM
Cc1ccc(-c2nc3ccccc3n2C)o1	Sfp inh 35µM, Tau fibril ThT inconclusive
CCOc1ccc(S(=O)(=O)NCc2cccs2)cc1	none
O=[N+]([O-])c1cccnc1N1CCC(c2cc(-c3ccc(Cl)cc3)n[nH]2)CC1	Sfp inh inconclusive, Tau fluor cs inconclusive, Tau fibril ThT 7.9µM
Cc1nn(-c2ccccc2)c(N)c1N=Nc1cccnc1	Tau fibril ThT inconclusive
COC(=O)CCSc1nc(N2CCOCC2)c2c(c1C#N)CC(C)(C)OC2	Sfp inh 79µM (no result: Tau fibril FP, Tau fluor cs, Tau fibril ThT)
CC(=O)Nc1ccc(N=NN2CCOCC2)cc1	Tau fibril ThT 10µM
CC12CCC=CC1C(c1ccc3ccccc3c1Br)N(Cc1ccccc1)C2=O (centres undefined)	Sfp inh inconclusive (no result: Tau fibril FP, Tau fluor cs, Tau fibril ThT)
Cc1nc2cc(NC(=O)N3CCN(c4ccccn4)CC3)ccc2o1	none
COc1ccc(NC(=O)/C(Cl)=C(/Cl)S(=O)(=O)Cc2ccc(C)cc2)cn1	Tau fibril FP inconclusive, Tau fibril ThT 8.9µM
Cc1ccc(C2NC(=O)c3c(sc(C)c3C)N2)c(O)c1 (centres undefined)	Sfp inh 50.1µM, Tau fluor cs inconclusive, Tau fibril ThT inconclusive
CCOC(=O)N1CCc2c(sc(N)c2C#N)C1	Sfp inh 56µM, Tau fibril ThT inconclusive
COc1cccc(/C=C/C(=O)Nc2ccc(N3CCOCC3)cc2)c1OC	Tau fluor cs inconclusive, Tau fibril ThT 5.62µM
O=[N+]([O-])c1ccc(Cl)c(-c2ccc(/C=N/n3cnnc3)o2)c1	none (no result: Tau fibril FP, Tau fluor cs, Tau fibril ThT)
CC(C)C(CC(=O)NCc1ccco1)c1ccco1 (centres undefined)	Sfp inh 28.2µM
Oc1ccc2c(ccc3[nH]cnc32)c1	none
